# Data: PubChem BioAssay
# Values without a mark were called inactive. For some of these results: Measured potencies and affinities stand elsewhere. Active and inactive are the calls of the source. Unless noted, no rule for the calls is given here.
# Columns and labels:
# [1] = antimalarial activity against Dd2 strain (AID 2302;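 active = growth inhibition above 50% at the single 2 µM test dose, taken to imply half-maximal potency below 2 µM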;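 also: 0% = DMSO untreated growth and 100% = chloroquine plus artemisinin killed control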); conditions: P. falciparum Dd2 in RBCs, LDH growth readout, 72 h; at 2 µM; stronger effect = higher value
# [2] = human hepatoma cell viability loss – ATP luminescence, cytotoxicity control for P. falciparum antimalarial project, primary screen (AID 2303;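 active = inhibition above 50%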;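 also: 0% = DMSO wells and 100% = digitonin-killed cells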); conditions: HepG2 viability, 24-48 h, at 10 µM, stronger effect = higher value
# [3] = biological target: L-lactate dehydrogenase (Plasmodium falciparum (isolate CDC / Honduras)) (UniProt Q27743); assay: PfLDH activity inhibition – cell lysate, 3D7 strain, counter-screen for P. falciparum growth inhibition project (AID 2304);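 also: 0% = vehicle and 100% = reference inhibitor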; conditions: P. falciparum 3D7 crude extract, LDH APAD/NBT absorbance; at 2 µM; stronger effect = higher value
# Sequence of L-lactate dehydrogenase (Plasmodium falciparum (isolate CDC / Honduras)) (Q27743 whole entry, looked up): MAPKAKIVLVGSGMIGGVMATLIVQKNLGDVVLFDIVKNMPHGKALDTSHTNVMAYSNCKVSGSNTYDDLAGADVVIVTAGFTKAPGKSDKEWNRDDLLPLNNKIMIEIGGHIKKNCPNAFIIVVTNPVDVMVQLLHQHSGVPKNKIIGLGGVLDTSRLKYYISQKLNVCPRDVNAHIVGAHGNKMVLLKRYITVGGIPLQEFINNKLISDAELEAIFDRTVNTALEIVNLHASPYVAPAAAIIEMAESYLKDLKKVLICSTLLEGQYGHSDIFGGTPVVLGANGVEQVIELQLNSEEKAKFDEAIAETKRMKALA
# [4] = inhibition of 3D7 malaria parasite growth – strain 3D7 (AID 2306);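 also: 0% = DMSO wells and 100% = chloroquine plus artemisinin control wells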; conditions: P. falciparum 3D7 erythrocytic growth, LDH absorbance, 72 h; at 2 µM; stronger effect = higher value
# [5] = biological target: Calcium-dependent protein kinase 1 (Plasmodium falciparum (isolate 3D7)) (UniProt P62344); assay: PfCDPK1 kinase inhibitors, biochemical, TCAMS library (AID 1159585; cut-off not given, nearly all actives have IC50 up to about 0.98 µM;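 also: inhibitors leave more ATP so luminescence rises with inhibition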); conditions: recombinant PfCDPK1, Kinase-Glo ATP depletion luminescence
# Sequence of Calcium-dependent protein kinase 1 (Plasmodium falciparum (isolate 3D7)) (P62344 whole entry, looked up): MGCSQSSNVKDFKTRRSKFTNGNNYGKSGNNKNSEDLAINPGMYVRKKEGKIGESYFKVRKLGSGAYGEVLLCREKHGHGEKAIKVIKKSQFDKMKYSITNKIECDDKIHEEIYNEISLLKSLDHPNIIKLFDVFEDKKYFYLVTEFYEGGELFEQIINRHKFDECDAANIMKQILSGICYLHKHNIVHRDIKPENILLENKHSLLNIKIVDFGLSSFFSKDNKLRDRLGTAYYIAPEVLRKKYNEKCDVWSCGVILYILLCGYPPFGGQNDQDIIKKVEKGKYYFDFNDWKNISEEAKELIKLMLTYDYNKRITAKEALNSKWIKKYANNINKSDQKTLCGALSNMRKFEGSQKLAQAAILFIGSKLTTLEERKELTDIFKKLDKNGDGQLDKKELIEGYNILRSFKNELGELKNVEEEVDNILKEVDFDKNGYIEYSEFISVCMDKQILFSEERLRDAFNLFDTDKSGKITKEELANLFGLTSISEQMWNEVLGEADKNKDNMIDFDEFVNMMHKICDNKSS
# [6] = biological target: Plasmodium falciparum protein kinase 6 (PK6, PF3D7_1337100) (UniProt Q8IDW1); assay: PfPK6 kinase inhibitors, biochemical, TCAMS library (AID 1159586); conditions: recombinant PfPK6, Kinase-Glo ATP depletion luminescence
# Sequence of Plasmodium falciparum protein kinase 6 (PK6, PF3D7_1337100) (Q8IDW1 1-305): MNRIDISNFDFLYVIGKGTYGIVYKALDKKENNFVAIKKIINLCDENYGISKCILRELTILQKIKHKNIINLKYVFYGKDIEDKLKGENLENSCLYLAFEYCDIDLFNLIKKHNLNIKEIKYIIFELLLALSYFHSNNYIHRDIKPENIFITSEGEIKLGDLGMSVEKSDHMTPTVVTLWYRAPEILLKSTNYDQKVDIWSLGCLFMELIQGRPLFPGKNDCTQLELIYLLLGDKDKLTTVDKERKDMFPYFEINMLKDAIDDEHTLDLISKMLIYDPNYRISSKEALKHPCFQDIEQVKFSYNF
# [7] = biological target: Protein kinase 7 (PK7), Plasmodium falciparum 3D7 (PF3D7_0213400) (UniProt Q7YTF7); assay: inhibition of Plasmodium PK7 catalytic activity – biochemical, TCAMS antimalarial set, Kinase-Glo luminescence (AID 1159587); conditions: recombinant PfPK7, Kinase-Glo ATP depletion luminescence
# Sequence of Protein kinase 7 (PK7), Plasmodium falciparum 3D7 (PF3D7_0213400) (Q7YTF7 1-343): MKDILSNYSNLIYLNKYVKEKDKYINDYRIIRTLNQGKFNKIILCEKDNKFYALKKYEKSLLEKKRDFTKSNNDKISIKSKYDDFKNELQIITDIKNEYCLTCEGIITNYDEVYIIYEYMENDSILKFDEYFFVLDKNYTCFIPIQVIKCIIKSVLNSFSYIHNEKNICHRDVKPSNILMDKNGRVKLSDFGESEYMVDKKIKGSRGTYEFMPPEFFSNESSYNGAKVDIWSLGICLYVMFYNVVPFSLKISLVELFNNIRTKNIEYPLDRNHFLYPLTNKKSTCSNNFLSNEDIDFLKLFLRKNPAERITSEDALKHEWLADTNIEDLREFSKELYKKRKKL
# [8] = biological target: Calcium-dependent protein kinase 4 (Plasmodium falciparum (isolate 3D7)) (UniProt Q8IBS5); assay: PfCDPK4 kinase inhibitors, biochemical, TCAMS library (AID 1159588; cut-off not given, nearly all actives have IC50 up to about 0.91 µM); conditions: recombinant PfCDPK4, Kinase-Glo ATP depletion luminescence
# Sequence of Calcium-dependent protein kinase 4 (Plasmodium falciparum (isolate 3D7)) (Q8IBS5 whole entry, looked up): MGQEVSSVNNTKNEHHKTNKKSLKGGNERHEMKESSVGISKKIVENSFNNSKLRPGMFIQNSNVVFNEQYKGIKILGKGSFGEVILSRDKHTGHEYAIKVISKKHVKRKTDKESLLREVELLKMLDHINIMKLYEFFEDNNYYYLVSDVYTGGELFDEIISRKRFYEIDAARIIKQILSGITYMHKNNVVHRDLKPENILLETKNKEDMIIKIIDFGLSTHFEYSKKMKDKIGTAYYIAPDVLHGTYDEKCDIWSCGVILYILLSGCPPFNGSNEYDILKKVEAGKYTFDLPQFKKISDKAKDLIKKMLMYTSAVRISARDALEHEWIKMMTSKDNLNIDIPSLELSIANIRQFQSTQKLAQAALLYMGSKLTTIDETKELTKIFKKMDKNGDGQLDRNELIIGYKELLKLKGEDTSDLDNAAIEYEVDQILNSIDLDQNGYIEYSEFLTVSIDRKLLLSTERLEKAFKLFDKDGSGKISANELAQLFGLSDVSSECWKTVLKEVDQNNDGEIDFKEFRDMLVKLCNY
SMILES,growth inhibition [1],inhibition [2],inhibition [3] [%],growth inhibition [4],outcome [5],outcome [6],outcome [7],outcome [8]
COCCC[C@H]1C(=O)O[C@H]2CCC[C@@H]21,85% (active),-9%,-4,93% (active),inactive,inactive,inactive,inactive
CC(=O)Nc1nc(C(=O)Nc2ccc(-c3cccc(-c4nc5ccc(F)cc5[nH]4)c3)cc2)cs1,29%,86% (active),-7,94% (active),inactive,inactive,inactive,inactive
CN1CCCN(Cc2ccc(-c3cccc(NC(=O)c4ccc(C#N)cc4)c3)cc2)CC1,26%,29%,-5,100% (active),inactive,inactive,inactive,inactive
O=C(Nc1ccc([N+](=O)[O-])cc1)Nc1nc2ccc(Cl)cc2s1,33%,63% (active),2,92% (active),inactive,inactive,inactive,inactive
CN(CCON1C(N)=NC(N)=NC1(C)C)c1ccccc1,93% (active),64% (active),1,97% (active),inactive,inactive,inactive,inactive
O=C(NC1CCN(Cc2ccccc2O)C1)c1cccc(C(F)(F)F)c1 (stereo not drawn),62% (active),-4%,4,98% (active),inactive,inactive,inactive,inactive
CN1CCN(Cc2ccc(-c3ccc4c(Nc5ccc(Oc6ccccc6)cc5)ccnc4c3)o2)CC1,99% (active),23%,0,99% (active),inactive,inactive,inactive,inactive
CCOc1ccc(-c2nc(NC(=O)CS(=O)(=O)c3ccccc3)sc2C)cc1,59% (active),6%,2,100% (active),inactive,inactive,inactive,inactive
NCc1cccc(-c2cccc(CNC3CCN(Cc4ccccc4)CC3)c2)c1,45%,9%,2,100% (active),inactive,inactive,inactive,inactive
COc1ccc(CN2CCC(N3CCc4cc(NC(=O)c5cc(C)on5)ccc43)C2)cc1Cl (stereo not drawn),91% (active),15%,2,94% (active),inactive,inactive,inactive,inactive
FC(F)(F)c1ccc(COc2cc(Cl)ccc2Cn2ccnc2)cc1,0%,13%,-5,95% (active),inactive,inactive,inactive,inactive
O=C(Nc1ccc(-c2csc3nccn23)cc1)c1ccc(Cl)cc1,50% (active),54% (active),-5,100% (active),inactive,inactive,inactive,inactive
O=C(c1ccc(-c2ccc(-c3nc4ccc(C(F)(F)F)cc4[nH]3)s2)cc1)N1CCN(CCc2ccccc2)CC1,60% (active),23%,-5,98% (active),inactive,inactive,inactive,inactive
COc1ccc(-c2ccc(NC(=O)c3cccc(C#N)c3)cc2)cc1CN1CCCC(C(N)=O)C1 (stereo not drawn),44%,12%,0,98% (active),inactive,inactive,inactive,inactive
Cc1ccc(NC(=O)c2cccc(CN3CCCN(Cc4cccc(O)c4)CC3)c2)cc1F,45%,20%,-5,99% (active),inactive,inactive,inactive,inactive
O=C(Cn1c(SCc2cccc(F)c2F)cc(=O)c2ccccc21)N(CCc1cnc[nH]1)Cc1ccc(-c2ccc(C(F)(F)F)cc2)cc1,72% (active),18%,7,101% (active),inactive,inactive,inactive,inactive
COc1cc2c(cc1OC)C(C(=O)c1ccccc1)=NCC2,62% (active),19%,0,85% (active),inactive,inactive,inactive,inactive
O=C(Nc1ccsc1C(=O)NC1CCCCC1)c1ccc(F)cc1,11%,3%,6,86% (active),inactive,inactive,inactive,inactive
O=C(Cc1ccc(NC(=O)c2ccc(O)c(-c3ccc(Cl)c(Cl)c3)c2)cc1)NCc1cccc(C(F)(F)F)c1,28%,-7%,0,95% (active),inactive,inactive,inactive,inactive
Nc1nc2ccc(CN(C=O)c3ccc(C(=O)N[C@@H](CCC(=O)O)C(=O)O)cc3)cc2c(=O)[nH]1,94% (active),-5%,2,93% (active),inactive,inactive,inactive,inactive
CCCCCCN1CCCN(Cc2ccc(C(=O)Nc3ccc(CCC)cc3)cc2)CC1,56% (active),45%,-3,92% (active),inactive,inactive,inactive,inactive

SMILES,growth inhibition [1],inhibition [2],inhibition [3] [%],growth inhibition [4],outcome [5],outcome [6],outcome [7],outcome [8]
Cc1[nH]c(C)c(-c2ccc(-c3ccc(OCC(F)(F)F)cc3)nc2)c(=O)c1Cl,96% (active),3%,4,94% (active),inactive,inactive,inactive,inactive
C[C@@H]1CN(CCCn2c3ccccc3c3ccc(C(=O)CCCN(C)C)cc32)C[C@H](C)N1,6%,26%,3,100% (active),inactive,inactive,inactive,inactive
O=C(O[C@@H]1CN[C@H](C#Cc2cc3c(Nc4ccc5c(cnn5Cc5ccccc5)c4)ncnc3s2)C1)N1CCCC1,87% (active),8%,-1,99% (active),inactive,inactive,inactive,inactive
Cn1cncc1CCN(Cc1ccc(-c2ccc(C(F)(F)F)cc2)cc1)C(=O)Cn1c(CCc2cccc(F)c2F)cc(=O)c2cccnc21,97% (active),44%,-2,100% (active),inactive,inactive,inactive,inactive
CCOc1ccc2nc(C)cc(NN=Cc3ccccc3F)c2c1,99% (active),0%,-3,101% (active),inactive,inactive,inactive,inactive
CCN(CC)S(=O)(=O)c1ccc(CCOCCCCCNCC(O)c2cc(Cl)c(N)c(Cl)c2)s1 (stereo not drawn),80% (active),35%,-10,96% (active),inactive,inactive,inactive,inactive
CCCC1CCNC(C(O)c2ccnc3ccc(OC)cc23)C1 (stereo not drawn),78% (active),-15%,-3,98% (active),inactive,inactive,inactive,inactive
COc1ccccc1CCNC(=O)c1cc(Br)cc(N2CCN(c3ccncc3)CC2)c1,32%,38%,4,84% (active),inactive,inactive,inactive,inactive
CCCCC(=O)Nc1cc(=O)[nH]c2nc(-c3ccc(Cl)cc3)nn12,77% (active),1%,0,89% (active),inactive,inactive,inactive,inactive
COc1cc(N)c(Cl)cc1C(=O)NC1CCC(NCC2CCCCC2)CC1 (stereo not drawn),85% (active),18%,0,90% (active),inactive,inactive,inactive,inactive
CCC(Cc1cnc2nc(N)nc(N)c2n1)c1ccc(C(=O)O)cc1 (stereo not drawn),-2%,15%,-2,93% (active),inactive,inactive,inactive,inactive
CC(=O)Nc1ccc(S(=O)(=O)Nc2ccc(Nc3nc(C)cc(N(C)C)n3)cc2)cc1,22%,-2%,-1,100% (active),inactive,inactive,inactive,inactive
NC1CCCN(Cc2ccc(-c3cccc(-c4nc5ccccc5[nH]4)c3)cc2)C1 (stereo not drawn),26%,26%,2,95% (active),inactive,inactive,inactive,inactive
COc1ccc(OC)c(NC(=O)C2c3ccccc3C(=O)N(CC(C)C)C2c2cccs2)c1 (stereo not drawn),66% (active),9%,-5,100% (active),inactive,inactive,inactive,inactive
COC(=O)c1ccc(-c2ccc(-c3cccnc3)cc2C)cc1,98% (active),81% (active),3,100% (active),inactive,inactive,inactive,inactive
FC(F)(F)COc1ccc(CNCCCCCCNCc2ccc(OCC(F)(F)F)c3ccccc23)c2ccccc12,93% (active),99% (active),3,102% (active),inactive,inactive,inactive,inactive
Cc1cc(N[C@@H](Cc2ccccc2)C(=O)NCc2cccc(F)c2)nc(NCc2ccccc2C)n1,75% (active),6%,0,100% (active),inactive,inactive,inactive,inactive
CCc1ccc(NC(=O)c2ccc(CN3CCCN(CC4CCCCC4)CC3)cc2)cc1,48%,48%,3,96% (active),inactive,inactive,inactive,inactive
CN1CCCC(CN2CCN(Cc3cccc(-c4ccc(-c5nc6ccc(C(F)(F)F)cc6[nH]5)cc4)c3)CC2)C1 (stereo not drawn),96% (active),100% (active),5,99% (active),inactive,inactive,inactive,inactive
Cc1cc(N[C@@H](Cc2ccccc2)C(=O)NCc2cccs2)nc(Nc2ccccc2)n1,36%,3%,-2,96% (active),inactive,inactive,inactive,inactive
